Values joined by “and” are separate entries in the source; they are usually repeats but may differ in a detail not shown here. Equal values may be shown once. More than one record can exist for a structure, and the calls need not agree. Active and inactive are the calls of the source. The calls were made as follows: active = hit-call score of the fitted dose curve at least 0.9, where 1 is the maximum; inactive = score below 0.9.

Read-out in experiment [1]: Vascular cell adhesion molecule 1 (VCAM1), VCAM1 (gene 7412)
Kind of experiment: BSK_4H_VCAM1: BioMAP Diversity Plus: 4H Assay for Vascular cell adhesion molecule 1 (VCAM1) Biomarker Activity (AID 2283033).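 As to outcome: cell-surface VCAM-1 protein measured by ELISA.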 Particulars: primary human endothelial cells (HUVEC); actives raise or lower the signal. The procedure, abridged: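 VCAM-1 ELISA read 24 h after chemical dosing of HUVEC in the BioMAP 4H system, with gain or loss of signal fitted relative to DMSO. Parallel SRB staining (560 nm) checked overt cytotoxicity.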

Read-out in experiment [2]: Interferon-gamma inducible Protein 10 (IP10), CXCL10 (gene 3627)
Kind of experiment: BSK_BE3C_IP10: BioMAP Diversity Plus: BE3C Assay for Interferon-gamma inducible Protein 10 (IP10) Biomarker Activity (AID 2283034). The settings on record: primary human bronchial epithelial cells; actives raise or lower the signal. The procedure, abridged: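 IP-10 quantified by ELISA in human primary bronchial epithelial cell cultures at 24 hours post-dosing. Gain or loss of signal fitted relative to DMSO; parallel SRB staining assessed overt cytotoxicity.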

Read-out in experiment [3]: Monokine induced gamma interferon (MIG), CXCL9 (gene 4283)
Briefly: BSK_BE3C_MIG: BioMAP Diversity Plus: BE3C Assay for Monokine induced gamma interferon (MIG) Biomarker Activity (AID 2283035). The settings on record: primary human bronchial epithelial cells; actives raise or lower the signal. The procedure, abridged: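 ELISA quantified MIG after 24 h exposure of primary bronchial epithelial cultures, analysed in both directions relative to DMSO. Cytotoxicity tracked in parallel cultures by sulforhodamine B staining.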

Read-out in experiment [4]: Plasminogen activator inhibitor-1 (PAI1), SERPINE1 (gene 5054)
Kind of experiment: BSK_BE3C_PAI1: BioMAP Diversity Plus: BE3C Assay for Plasminogen activator inhibitor-1 (PAI1) Biomarker Activity (AID 2283037). Particulars: primary human bronchial epithelial cells; actives raise or lower the signal. An outline of the steps: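 PAI-1 was measured by ELISA in human primary bronchial epithelial cultures 24 h after chemical dosing, with cytotoxicity checked by SRB total-protein staining in parallel cultures. Activity was fitted in both directions relative to DMSO.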

Read-out in experiment [5]: urokinase plasminogen activator (uPA), PLAU (gene 5328)
Kind of experiment: BSK_BE3C_uPA: BioMAP Diversity Plus: BE3C Assay for urokinase plasminogen activator (uPA) Biomarker Activity (AID 2283038).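 As to outcome: uPA protein level quantified by ELISA in cell cultures; uPA read one day after compound addition.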 The settings on record: primary human bronchial epithelial cells; actives raise or lower the signal. The procedure, abridged: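 ELISA for uPA on human primary bronchial epithelial cultures 24 h post-treatment, gain or loss against DMSO. Parallel SRB staining (0.1% after 10% TCA fixation, 560 nm) assessed overt cytotoxicity.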

Read-out in experiment [6]: Urokinase-type plasminogen activator receptor (uPAR), PLAUR (gene 5329)
Kind of experiment: BSK_BE3C_uPAR: BioMAP Diversity Plus: BE3C Assay for Urokinase-type plasminogen activator receptor (uPAR) Biomarker Activity (AID 2283039).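 As to outcome: cells exposed to compound for one day before measurement.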 Particulars: primary human bronchial epithelial cells; actives raise or lower the signal. The procedure, abridged:
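uPAR levels were measured by ELISA after 24 h compound treatment of primary human bronchial epithelial cells, fitted in both directions relative to DMSO. Parallel SRB staining served as the cytotoxicity read-out.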

Read-out in experiment [7]: Interleukin-6 (IL6), IL6 (gene 3569)
Kind of experiment: BSK_CASM3C_IL6: BioMAP Diversity Plus: CASM3C Assay for Interleukin-6 (IL6) Biomarker Activity for (AID 2283040). The settings on record: primary human coronary artery smooth muscle cells; actives raise or lower the signal.

Read-out in experiment [8]: Tissue plasminogen activator (tPA), PLAT (gene 5327)
Kind of experiment: BSK_BE3C_tPA: BioMAP Diversity Plus: BE3C Assay for Tissue plasminogen activator (tPA) Biomarker Activity (AID 2283041).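 As to outcome: tPA level quantified by ELISA one day after compound addition.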 The settings on record: primary human bronchial epithelial cells; actives raise or lower the signal. The procedure, abridged: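 tPA measured by ELISA 24 h after dosing human primary bronchial epithelial cells (BE3C system). Changes in either direction were fitted against DMSO. Parallel cultures were stained with SRB to flag overt cytotoxicity.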

Read-out in experiment [9]: Interleukin-8 (IL8), CXCL8 (gene 3576)
Kind of experiment: BSK_CASM3C_IL8: BioMAP Diversity Plus: CASM3C Assay for Interleukin-8 (IL8) Biomarker Activity (AID 2283042).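 Also: IL-8 protein level quantified by ELISA.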 Particulars: primary human coronary artery smooth muscle cells; actives raise or lower the signal.

Read-out in experiment [10]: Human Leukocyte Antigen - DR isotype (HLADR), HLA-DRA (gene 3122)
Briefly: BSK_CASM3C_HLADR: BioMAP Diversity Plus: CASM3C Assay for Human Leukocyte Antigen - DR isotype (HLADR) Biomarker Activity (AID 2283043).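 Also: cell-surface HLA-DR protein level quantified by ELISA.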 Particulars: primary human coronary artery smooth muscle cells; actives raise or lower the signal.

Read-out in experiment [11]: Macrophage colony-stimulating factor (MCSF), CSF1 (gene 1435)
Briefly: BSK_CASM3C_MCSF: BioMAP Diversity Plus: CASM3C Assay for Macrophage colony-stimulating factor (MCSF) Biomarker Activity (AID 2283044).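 Also: M-CSF protein amount quantified by ELISA after 24 h exposure.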 The settings on record: primary human coronary artery smooth muscle cells; actives raise or lower the signal.

Read-out in experiment [12]: Low-density lipoprotein receptor (LDLR), LDLR (gene 3949)
Kind of experiment: BSK_CASM3C_LDLR: BioMAP Diversity Plus: CASM3C Assay for Low-density lipoprotein receptor (LDLR) Biomarker Activity (AID 2283045).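 Also: LDLR protein level on the cell surface quantified by ELISA.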 Particulars: primary human coronary artery smooth muscle cells; actives raise or lower the signal.

Read-out in experiment [13]: Monocyte Chemoattractant Protein-1 (MCP1), CCL2 (gene 6347)
Briefly: BSK_CASM3C_MCP1: BioMAP Diversity Plus: CASM3C Assay for Monocyte Chemoattractant Protein-1 (MCP1) Biomarker Activity (AID 2283046).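 Also: MCP-1 level quantified by ELISA 24 h after dosing.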 Particulars: primary human coronary artery smooth muscle cells; actives raise or lower the signal.

A short description of experiment [14]: BSK_CASM3C_Proliferation: Cell Proliferation Assessment in the BioMAP Diversity Plus: CASM3C Assay (AID 2283047).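 Also: sulforhodamine B total protein stain as relative cell number at 560 nm; sub-confluent cells exposed 48 h before staining; fitted both ways against DMSO so gain or loss of cell number.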 The settings on record: primary human coronary artery smooth muscle cells.
Read-out in experiment [15]: Monokine induced gamma interferon (MIG), CXCL9 (gene 4283)
Briefly: BSK_CASM3C_MIG: BioMAP Diversity Plus: CASM3C Assay for Monokine induced gamma interferon (MIG) Biomarker Activity (AID 2283048).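 Also: MIG protein level measured by ELISA.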 Particulars: primary human coronary artery smooth muscle cells; actives raise or lower the signal.

Read-out in experiment [16]: serum amyloid A (SAA), SAA1 (gene 6288)
Briefly: BSK_CASM3C_SAA: BioMAP Diversity Plus: CASM3C Assay for serum amyloid A (SAA) Biomarker Activity (AID 2283049).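 Also: SAA protein level quantified by ELISA.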 Particulars: primary human coronary artery smooth muscle cells; actives raise or lower the signal.

A short description of experiment [17]: BSK_CASM3C_SRB: Viability Assessment in the BioMAP Diversity Plus: CASM3C Assay (AID 2283050). Particulars: primary human coronary artery smooth muscle cells.
Read-out in experiment [18]: Thrombomodulin, THBD (gene 7056)
Kind of experiment: BSK_CASM3C_Thrombomodulin: BioMAP Diversity Plus: CASM3C Assay for Thrombomodulin Biomarker Activity (AID 2283051).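 Also: thrombomodulin protein level measured by ELISA 24 h after dosing.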 The settings on record: primary human coronary artery smooth muscle cells; actives raise or lower the signal.

Read-out in experiment [19]: Tissue Factor, F3 (gene 2152)
Kind of experiment: BSK_CASM3C_TissueFactor: BioMAP Diversity Plus: CASM3C Assay for Tissue Factor Biomarker Activity (AID 2283052).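 Also: cell surface tissue factor protein level read by ELISA.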 The settings on record: primary human coronary artery smooth muscle cells; actives raise or lower the signal.

Read-out in experiment [20]: Transforming growth factor beta 1 (TGFb1), TGFB1 (gene 7040)
Briefly: BSK_BE3C_TGFb1: BioMAP Diversity Plus: BE3C Assay for Transforming growth factor beta 1 (TGFb1) Biomarker Activity (AID 2283036;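 also: TGF-b1 protein level measured by ELISA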). The settings on record: primary human bronchial epithelial cells; actives raise or lower the signal. An outline of the steps:
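ELISA readout of TGF-b1 from human lung bronchial epithelial primary cells, taken 24 h post-treatment. Gain or loss of signal fitted relative to DMSO baseline, with parallel SRB staining for overt cytotoxicity.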

Turning to `O=C(O)C(F)(F)OC(F)(F)C(F)(F)OC(F)(F)C(F)(F)OC(F)(F)C(F)(F)C(F)(F)C(F)(F)F`, the AC50 was 48.4 µM (active) and 50.2 µM (active) in [1]; 4.85 µM (active) and 4.88 µM (active) in [2]; 4.58 µM (active) and 4.77 µM (active) in [3]; 4.78 µM (active) and 4.58 µM (active) in experiment [4]; 3.94 µM (active) and 3.9 µM (active) in experiment [5]; 5.83 µM (active) and 5.88 µM (active) in [6]. Besides, the AC50 in [8] is 4.98 µM (active) and 4.8 µM (active); in experiment [11], 48.1 µM (active); in experiment [12], 46.1 µM (active) and 55.2 µM (active); in experiment [14], 51.1 µM (active) and 56.6 µM (active); in experiment [16] it was 43.5 µM (active); in [17], 55.1 µM (active) and 45.3 µM (active). The result in experiment [7], in [9], in [10], in experiment [11], in experiment [13] and in experiment [15] was inactive. Further, the outcome in experiment [16], in experiment [18] and in experiment [19] was inactive.

Regarding `CCOC(=O)CN[C@@H](C(=O)N1CC[C@H]1C(=O)NCc1ccc(/C(N)=N/O)cc1)C1CCCCC1`, the outcome in [1], in [2], in experiment [3], in [20], in experiment [4] and in [5] was inactive. Moreover, the result in experiment [6], in experiment [7], in [8], in experiment [9], in experiment [10] and in [11] was inactive. For the same compound, the result in [12], in experiment [13], in [14], in experiment [15], in [16] and in experiment [17] was inactive. Moreover, the result in [18] and in experiment [19] was inactive.

Regarding `Cc1ccc(N=Nc2c(O)ccc3ccccc23)c(C)c1`, the AC50 in experiment [1] was 9.98 µM (active); in experiment [2], 3.88 µM (active); in experiment [4], 10 µM (active); in experiment [5] it was 10 µM (active); in experiment [6], 4.02 µM (active); in experiment [18], 8.07 µM (active). Moreover, the outcome in experiment [3], in experiment [20], in experiment [7], in experiment [8], in experiment [9] and in [10] was inactive. Besides, the outcome in experiment [11], in experiment [12], in [13], in [14], in experiment [15] and in experiment [16] was inactive. The result in experiment [17] and in experiment [19] was inactive.

With `CCCCCCCCCCCC`, the half-maximal activity concentration (AC50) in experiment [1] is 33.4 µM (active) and 32.1 µM (active); in [2], 7.03 µM (active) and 6.14 µM (active); in experiment [3], 9 µM (active) and 9.5 µM (active); in [4] it was 9.17 µM (active) and 6.53 µM (active). Besides, the outcome in experiment [5], in [6], in experiment [7], in experiment [8], in experiment [9] and in experiment [10] was inactive. Moreover, the result in experiment [11], in experiment [12], in experiment [13], in [14], in experiment [15] and in [16] was inactive. The outcome in experiment [17], in experiment [18] and in experiment [19] was inactive.

For `C=CC(=C)CC/C=C(\C)CCC=C(C)C`, the result in experiment [1], in experiment [2], in [3], in [20], in experiment [4] and in experiment [5] was inactive. In addition, the result in experiment [6], in experiment [7], in [8], in [9], in experiment [10] and in experiment [11] was inactive. The outcome in experiment [12], in [13], in experiment [14], in experiment [15], in experiment [16] and in experiment [17] was inactive. For the same compound, the outcome in [18] and in experiment [19] was inactive.

A word on the AC50: it is the midpoint of the concentration-response curve, whichever way the signal moves.

(Values after PubChem BioAssay (EPA / NIEHS).)
